The values below come from publication PMC7862700, “An all-to-all approach to the identification of sequence-specific readers for epigenetic DNA modifications on cytosine”.

What all share (assay): DAPPL (digital affinity profiling via proximity ligation, sequencing); 10 mM Tris-HCl pH 7.5, 50 mM NaCl, 1 mM DTT, 4% glycerol, room temperature, 30 min; GST-TFs on glutathione beads, 16-mer random dsDNA library, 0.1% formaldehyde crosslink after washing; high values mean tight binding
What all share (conditions): protein: recombinant; tags: N-terminal GST; dsDNA, one strand shown

The target of one assay is T1, FLI1 (Homo sapiens, UniProt Q01543 1-452).
T1 sequence: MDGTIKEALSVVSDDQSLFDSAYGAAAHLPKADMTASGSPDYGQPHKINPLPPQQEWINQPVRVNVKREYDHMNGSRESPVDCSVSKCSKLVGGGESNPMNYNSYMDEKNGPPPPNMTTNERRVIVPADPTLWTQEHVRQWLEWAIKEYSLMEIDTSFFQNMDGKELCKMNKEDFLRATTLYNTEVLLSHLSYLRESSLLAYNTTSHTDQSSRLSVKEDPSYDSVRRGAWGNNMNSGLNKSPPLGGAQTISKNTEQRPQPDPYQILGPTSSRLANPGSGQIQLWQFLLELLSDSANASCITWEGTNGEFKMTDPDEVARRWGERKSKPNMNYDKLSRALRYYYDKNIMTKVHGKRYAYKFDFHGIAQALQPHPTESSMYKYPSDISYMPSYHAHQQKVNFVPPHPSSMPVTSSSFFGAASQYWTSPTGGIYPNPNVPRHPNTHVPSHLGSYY
An outline of the steps:
(§1)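 Pools were built from human transcription factors expressed in yeast as GST fusions, captured on glutathione beads and DNA-barcoded, along with a tag-only sample. Incubation with 200 nmole of a 16-mer random double-stranded DNA library lasted 30 min at room temperature in Tris/NaCl/DTT/glycerol buffer, and was followed by washing, 0.1% formaldehyde crosslinking, proximity ligation, PCR amplification and Illumina NextSeq500 sequencing. Binding signal is the quotient of each hexamer's read frequency for a factor and its frequency for the tag-only sample.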

A further assay addresses T2, ELK1 (Homo sapiens, UniProt P19419 1-428).
T2 sequence: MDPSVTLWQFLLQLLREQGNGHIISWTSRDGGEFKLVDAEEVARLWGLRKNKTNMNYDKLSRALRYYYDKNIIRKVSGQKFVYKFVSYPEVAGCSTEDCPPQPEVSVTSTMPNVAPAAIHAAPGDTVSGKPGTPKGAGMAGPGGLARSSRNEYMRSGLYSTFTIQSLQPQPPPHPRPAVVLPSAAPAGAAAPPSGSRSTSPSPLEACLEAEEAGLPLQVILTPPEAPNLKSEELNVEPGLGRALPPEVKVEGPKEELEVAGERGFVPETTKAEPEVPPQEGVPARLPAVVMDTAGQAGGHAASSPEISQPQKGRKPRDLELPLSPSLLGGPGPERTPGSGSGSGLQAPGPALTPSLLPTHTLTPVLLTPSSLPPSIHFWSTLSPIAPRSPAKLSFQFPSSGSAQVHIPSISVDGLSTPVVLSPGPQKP
The procedure, abridged: as §1

The target in another assay is T3, GABPA (Homo sapiens, UniProt Q06546 1-454).
T3 sequence: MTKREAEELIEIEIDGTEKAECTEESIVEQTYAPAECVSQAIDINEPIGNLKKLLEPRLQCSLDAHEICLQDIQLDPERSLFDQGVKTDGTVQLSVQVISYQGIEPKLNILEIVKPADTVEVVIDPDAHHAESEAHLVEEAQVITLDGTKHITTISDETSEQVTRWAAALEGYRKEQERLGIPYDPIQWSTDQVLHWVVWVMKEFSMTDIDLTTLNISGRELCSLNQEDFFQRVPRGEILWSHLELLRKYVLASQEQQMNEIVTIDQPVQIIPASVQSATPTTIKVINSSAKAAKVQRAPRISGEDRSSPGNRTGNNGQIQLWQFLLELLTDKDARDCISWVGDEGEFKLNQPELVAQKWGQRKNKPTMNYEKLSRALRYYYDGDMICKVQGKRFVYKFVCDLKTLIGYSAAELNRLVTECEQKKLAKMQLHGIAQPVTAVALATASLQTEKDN
The procedure, abridged:
as §1

The target of the next assay is T4, ERG (Homo sapiens, UniProt P11308 1-479).
T4 sequence: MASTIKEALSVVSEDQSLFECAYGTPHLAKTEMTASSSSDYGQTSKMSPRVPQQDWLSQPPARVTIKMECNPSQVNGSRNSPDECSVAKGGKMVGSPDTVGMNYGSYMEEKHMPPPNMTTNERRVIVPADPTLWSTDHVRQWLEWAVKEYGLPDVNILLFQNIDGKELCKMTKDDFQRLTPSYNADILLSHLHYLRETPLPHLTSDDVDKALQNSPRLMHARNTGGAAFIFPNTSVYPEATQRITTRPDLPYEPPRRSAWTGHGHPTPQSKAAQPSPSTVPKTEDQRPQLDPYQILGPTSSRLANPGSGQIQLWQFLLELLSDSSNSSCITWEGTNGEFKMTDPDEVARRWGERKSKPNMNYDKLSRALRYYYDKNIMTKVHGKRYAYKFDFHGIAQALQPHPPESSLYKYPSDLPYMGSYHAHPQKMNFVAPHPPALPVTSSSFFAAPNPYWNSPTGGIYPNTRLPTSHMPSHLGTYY
The procedure, abridged: as §1

The target of a further assay is ELF1 (Homo sapiens, UniProt P32519 1-619). The procedure, abridged: as §1
Sequence of ELF1 (P32519 whole entry): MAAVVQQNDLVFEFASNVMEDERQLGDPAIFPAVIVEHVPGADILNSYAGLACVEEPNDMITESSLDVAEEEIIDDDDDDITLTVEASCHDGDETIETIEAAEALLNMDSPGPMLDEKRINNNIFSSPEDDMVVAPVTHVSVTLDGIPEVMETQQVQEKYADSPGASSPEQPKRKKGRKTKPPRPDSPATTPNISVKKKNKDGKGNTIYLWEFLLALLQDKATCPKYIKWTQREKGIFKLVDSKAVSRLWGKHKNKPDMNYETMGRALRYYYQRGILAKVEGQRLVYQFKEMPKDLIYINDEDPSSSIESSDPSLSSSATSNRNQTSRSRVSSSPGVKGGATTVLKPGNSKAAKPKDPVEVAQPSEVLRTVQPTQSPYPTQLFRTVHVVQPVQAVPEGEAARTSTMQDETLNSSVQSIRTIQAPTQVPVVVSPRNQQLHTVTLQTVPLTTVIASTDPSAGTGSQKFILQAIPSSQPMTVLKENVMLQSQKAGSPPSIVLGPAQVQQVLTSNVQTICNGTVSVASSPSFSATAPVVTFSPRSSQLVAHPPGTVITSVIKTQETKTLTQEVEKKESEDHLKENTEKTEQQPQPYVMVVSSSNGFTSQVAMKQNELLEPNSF
Another assay has as its target T5, EHF (Homo sapiens, UniProt Q9NZC4 1-300).
T5 sequence: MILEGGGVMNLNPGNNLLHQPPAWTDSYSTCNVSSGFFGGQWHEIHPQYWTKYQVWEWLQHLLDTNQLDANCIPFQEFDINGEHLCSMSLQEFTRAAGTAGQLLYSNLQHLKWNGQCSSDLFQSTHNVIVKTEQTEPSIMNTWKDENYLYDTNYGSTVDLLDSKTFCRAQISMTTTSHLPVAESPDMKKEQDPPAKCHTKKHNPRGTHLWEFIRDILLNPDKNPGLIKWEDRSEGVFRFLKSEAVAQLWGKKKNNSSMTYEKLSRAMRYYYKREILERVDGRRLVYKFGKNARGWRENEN
The procedure, abridged: as §1

In a further assay the target is SPI1 (Homo sapiens, UniProt P17947 1-270). An outline of the steps: as §1
A further assay addresses SPIB (Homo sapiens, UniProt Q01892 1-262). An outline of the steps: as §1
The next assay deals with T6, ELK3 (Homo sapiens, UniProt P41970 1-407).
T6 sequence: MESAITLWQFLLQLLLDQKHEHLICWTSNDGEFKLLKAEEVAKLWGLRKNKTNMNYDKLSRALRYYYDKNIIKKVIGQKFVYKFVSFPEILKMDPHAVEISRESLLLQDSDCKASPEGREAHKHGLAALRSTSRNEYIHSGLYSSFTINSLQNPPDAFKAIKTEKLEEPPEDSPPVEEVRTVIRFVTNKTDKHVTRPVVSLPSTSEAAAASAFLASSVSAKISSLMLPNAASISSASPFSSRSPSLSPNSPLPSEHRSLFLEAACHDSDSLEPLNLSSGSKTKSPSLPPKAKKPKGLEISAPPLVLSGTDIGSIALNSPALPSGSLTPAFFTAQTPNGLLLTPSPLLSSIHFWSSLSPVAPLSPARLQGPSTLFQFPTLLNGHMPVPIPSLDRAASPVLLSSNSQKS
An outline of the steps: as §1

Sequence of SPIB (Q01892 whole entry): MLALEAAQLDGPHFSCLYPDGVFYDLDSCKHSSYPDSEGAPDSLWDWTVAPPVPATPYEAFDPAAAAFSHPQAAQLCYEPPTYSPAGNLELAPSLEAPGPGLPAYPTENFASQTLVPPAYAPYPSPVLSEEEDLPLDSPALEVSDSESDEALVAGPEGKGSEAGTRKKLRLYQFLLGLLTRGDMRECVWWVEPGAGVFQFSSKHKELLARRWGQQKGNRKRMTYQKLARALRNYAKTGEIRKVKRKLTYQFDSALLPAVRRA

With GTTTTT, the binding signal with FLI1 is 1.31 fold enrichment (6-mer frequency, TF over GST control); in the assay with ELK1 it was 1.19 fold enrichment (6-mer frequency, TF over GST control); with GABPA it was 1.4 fold enrichment (6-mer frequency, TF over GST control); with ERG it was 1.17 fold enrichment (6-mer frequency, TF over GST control); with ELF1, 1.34 fold enrichment (6-mer frequency, TF over GST control); with EHF, 1.38 fold enrichment (6-mer frequency, TF over GST control). The binding signal is 1.42 fold enrichment (6-mer frequency, TF over GST control) with SPI1; 1.36 fold enrichment (6-mer frequency, TF over GST control) with SPIB; 1.51 fold enrichment (6-mer frequency, TF over GST control) with ELK3.

In the case of ATCTTG, the binding signal with FLI1 was 1.35 fold enrichment (6-mer frequency, TF over GST control); in the assay with ELK1 it was 1.38 fold enrichment (6-mer frequency, TF over GST control); with GABPA, 1.27 fold enrichment (6-mer frequency, TF over GST control); in the assay with ERG it was 1.39 fold enrichment (6-mer frequency, TF over GST control); with ELF1 it was 1.33 fold enrichment (6-mer frequency, TF over GST control); with EHF, 1.35 fold enrichment (6-mer frequency, TF over GST control). The binding signal was 1.3 fold enrichment (6-mer frequency, TF over GST control) in the assay with SPI1; 1.31 fold enrichment (6-mer frequency, TF over GST control) in the assay with SPIB; 1.41 fold enrichment (6-mer frequency, TF over GST control) with ELK3.

For AATTCG, the binding signal with FLI1 was 1.29 fold enrichment (6-mer frequency, TF over GST control); with ELK1 it was 1.26 fold enrichment (6-mer frequency, TF over GST control); with GABPA, 1.24 fold enrichment (6-mer frequency, TF over GST control); with ERG, 1.3 fold enrichment (6-mer frequency, TF over GST control); with ELF1 it was 1.29 fold enrichment (6-mer frequency, TF over GST control); in the assay with EHF, 1.23 fold enrichment (6-mer frequency, TF over GST control). Moreover, the binding signal with SPI1 was 1.13 fold enrichment (6-mer frequency, TF over GST control); with SPIB, 1.38 fold enrichment (6-mer frequency, TF over GST control); in the assay with ELK3, 1.29 fold enrichment (6-mer frequency, TF over GST control).

On to CCGGCT, for which the binding signal with FLI1 is 1.75 fold enrichment (6-mer frequency, TF over GST control); with ELK1, 1.62 fold enrichment (6-mer frequency, TF over GST control); in the assay with GABPA, 1.65 fold enrichment (6-mer frequency, TF over GST control); with ERG it was 1.74 fold enrichment (6-mer frequency, TF over GST control); with ELF1, 1.68 fold enrichment (6-mer frequency, TF over GST control); with EHF it was 1.77 fold enrichment (6-mer frequency, TF over GST control). Further, the binding signal with SPI1 was 1.73 fold enrichment (6-mer frequency, TF over GST control); in the assay with SPIB, 1.91 fold enrichment (6-mer frequency, TF over GST control); in the assay with ELK3, 1.62 fold enrichment (6-mer frequency, TF over GST control).

On to CTCGAG, for which the binding signal with FLI1 is 1.23 fold enrichment (6-mer frequency, TF over GST control); with ELK1, 1.34 fold enrichment (6-mer frequency, TF over GST control); with GABPA, 1.35 fold enrichment (6-mer frequency, TF over GST control); in the assay with ERG it was 1.31 fold enrichment (6-mer frequency, TF over GST control); with ELF1 it was 1.28 fold enrichment (6-mer frequency, TF over GST control); in the assay with EHF, 1.21 fold enrichment (6-mer frequency, TF over GST control). Moreover, the binding signal with SPI1 was 1.35 fold enrichment (6-mer frequency, TF over GST control); in the assay with SPIB it was 1.31 fold enrichment (6-mer frequency, TF over GST control); with ELK3, 1.18 fold enrichment (6-mer frequency, TF over GST control).

On to TTGATG, for which the binding signal in the assay with FLI1 is 1.45 fold enrichment (6-mer frequency, TF over GST control); in the assay with ELK1 it was 1.82 fold enrichment (6-mer frequency, TF over GST control); with GABPA, 1.72 fold enrichment (6-mer frequency, TF over GST control); in the assay with ERG it was 1.61 fold enrichment (6-mer frequency, TF over GST control); with ELF1 it was 1.64 fold enrichment (6-mer frequency, TF over GST control); with EHF, 1.65 fold enrichment (6-mer frequency, TF over GST control). Also, the binding signal with SPI1 was 1.51 fold enrichment (6-mer frequency, TF over GST control); with SPIB, 1.62 fold enrichment (6-mer frequency, TF over GST control); in the assay with ELK3 it was 1.52 fold enrichment (6-mer frequency, TF over GST control).

On to TTAACC, for which the binding signal in the assay with FLI1 is 1.2 fold enrichment (6-mer frequency, TF over GST control); in the assay with ELK1 it was 1.25 fold enrichment (6-mer frequency, TF over GST control); with GABPA, 1.18 fold enrichment (6-mer frequency, TF over GST control); with ERG it was 1.21 fold enrichment (6-mer frequency, TF over GST control); with ELF1 it was 1.31 fold enrichment (6-mer frequency, TF over GST control); with EHF, 1.24 fold enrichment (6-mer frequency, TF over GST control). The binding signal in the assay with SPI1 was 1.23 fold enrichment (6-mer frequency, TF over GST control); with SPIB it was 1.33 fold enrichment (6-mer frequency, TF over GST control); with ELK3, 1.3 fold enrichment (6-mer frequency, TF over GST control).
